High-throughput results as filed in PubChem BioAssay.
NPSR antagonist: neuropeptide S receptor (human) antagonism, cAMP. Q6W5P4. CHO-NPSR cells, cAMP TR-FRET, antagonist mode. Potency, µM (top dose mostly 38.3 µM), without a hit: top-dose activity change, negative = inhibition, usual class: inhibitors. 1% of 220,000 active. AID 1461; note: nearly all actives have a fitted effect of over 50% in size
RORg inh: inhibitors of mouse ROR gamma transcriptional activity; Drosophila S2 Gal4-RORgamma UAS-luciferase reporter, 20 h; Potency, µM (highest dose often 53.6 µM), for the others: at the top dose activity change, negative = inhibition, actives largely listed as inhibitors; 5.4% of 310,000 active; AID 2551; note: nearly all actives have a fitted effect of over 60% in size
Target sequence (P51450 whole entry, looked up, the tested form may be a part): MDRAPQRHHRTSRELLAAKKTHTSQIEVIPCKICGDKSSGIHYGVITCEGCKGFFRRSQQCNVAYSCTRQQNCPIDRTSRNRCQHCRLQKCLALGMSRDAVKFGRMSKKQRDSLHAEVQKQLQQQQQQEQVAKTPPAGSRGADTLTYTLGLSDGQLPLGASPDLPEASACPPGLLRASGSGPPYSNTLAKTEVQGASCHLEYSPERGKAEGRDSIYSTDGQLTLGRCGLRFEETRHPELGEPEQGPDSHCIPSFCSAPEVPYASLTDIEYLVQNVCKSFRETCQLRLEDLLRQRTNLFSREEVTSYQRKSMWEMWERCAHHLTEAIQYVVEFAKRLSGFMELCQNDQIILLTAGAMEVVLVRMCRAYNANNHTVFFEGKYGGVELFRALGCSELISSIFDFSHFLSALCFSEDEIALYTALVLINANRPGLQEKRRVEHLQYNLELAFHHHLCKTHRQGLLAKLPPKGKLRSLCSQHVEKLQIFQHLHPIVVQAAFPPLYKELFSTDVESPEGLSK
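Luciferase reporter read in Schneider cells carrying Gal4-RORγ (mouse) and UAS-Photinus luciferase; cells given compound 1 h before 700 uM copper sulfate induction, then incubated 20 h at ambient temperature.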
B2AR arrestin: recruits beta-arrestin to the human beta2-adrenergic receptor; P07550; beta-arrestin recruitment to beta2AR, cell-based reporter; Potency, µM (titrated, usually from 46.1 µM), for the others: at the top dose activation, most hits filed as activators; 0.02% of 330,000 active; AID 492947;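 note: 0% = DMSO controls and full agonism = EC100 isoproterenol or metaproterenol; nearly all actives have a fitted effect of over 65% in size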
Gal4-VP16 FLuc: counter-screen for ROR gamma inhibitors: Gal4-VP16 reporter | Drosophila S2 Gal4-VP16 UAS-luciferase, luminescence, 20 h | Potency, µM (top dose mostly 53.6 µM), inactives show at the highest dose activity, negative = inhibition, hits mostly inhibitors | 3.5% of 310,000 active;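 note: Gal4-VP16 expression switched on by copper sulfate through the metallothionein promoter; nearly all actives have a fitted effect of over 50% in size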
* hit, by the source's call; [ ] = remark or other dose. Sampled rows, rich in hits. Any-hit rate of the full collection: about 5.7%. Calls come from the whole dose curve; as a rule, active = well fitted curve in the direction sought with a large enough effect; inconclusive = small, poorly fitted or top-dose-only effect, or another doubt; inactive = no such curve, though single readings can be large; an effect the other way counts as inactive or inconclusive. Unless noted, % is set by controls: 0 for no effect and ±100 for the full control effect; potency is the fitted concentration of half-maximal effect.

`Cc1nc2ccc(S(=O)(=O)NCC(=O)N(C)Cc3ccccc3)cc2s1` gave NPSR antagonist 21%, RORg inh 2%, B2AR arrestin 0% and Gal4-VP16 FLuc -1%.
Screening C=C[C@](C)(O)CCC1C(=C)CC(OC(C)=O)C2C(C)(C)CCCC12C (stereo partly specified) returned RORg inh 1.1µM* and Gal4-VP16 FLuc -17%.
For Cc1ccc(S(=O)(=O)N2CCCCC2)cc1C(=O)NCCC1=CCCCC1 the results were B2AR arrestin 0%.
`CC(C)[C@H](/C=C/C[Si](C)(C)C)[C@H](C)C(O)/C=C/CCCOC(=O)C(C)(C)C` (stereo partly specified) gave RORg inh -14% and Gal4-VP16 FLuc 1%.
O=C(/C=C/c1ccc(O)c(O)c1)c1ccc(S(=O)(=O)N2CCCCCC2)cc1 was read as NPSR antagonist -30%, RORg inh 13µM*, B2AR arrestin 0% and Gal4-VP16 FLuc inconclusive.
`CSCC[C@H](NC(=O)[C@H](CC(C)C)NC(=O)[C@H](Cc1c[nH]c2ccccc12)NC(=O)[C@H](CCC(N)=O)NC(=O)[C@@H](NC(=O)[C@H](Cc1ccccc1)NC(=O)[C@H](CC(=O)O)NC(=O)[C@H](CCC(N)=O)NC(=O)[C@H](C)NC(=O)[C@H](CCCNC(=N)N)NC(=O)[C@H](CCCNC(=N)N)NC(=O)[C@H](CO)NC(=O)[C@H](CC(=O)O)NC(=O)[C@H](CC(C)C)NC(=O)[C@H](Cc1ccc(O)cc1)NC(=O)[C@H](CCCCN)NC(=O)[C@H](CO)NC(=O)[C@H](Cc1ccc(O)cc1)NC(=O)[C@H](CC(=O)O)NC(=O)[C@H](CO)NC(=O)[C@@H](NC(=O)[C@H](Cc1ccccc1)NC(=O)[C@@H](NC(=O)CNC(=O)[C@H](CCC(N)=O)NC(=O)[C@H](CO)NC(=O)[C@@H](N)Cc1cnc[nH]1)[C@@H](C)O)[C@@H](C)O)C(C)C)C(=O)N[C@@H](CC(N)=O)C(=O)N[C@H](C(=O)O)[C@@H](C)O` gave RORg inh -20% and Gal4-VP16 FLuc -7%.
Screening O=C(Nc1nccs1)c1cc(-c2ccccc2)nc2ccccc12 returned NPSR antagonist -4%, RORg inh 11µM*, B2AR arrestin 5% and Gal4-VP16 FLuc inconclusive.
Screening Cc1ccc(NC(=S)Nc2cccnc2)c(S(=O)(=O)N2CCCCC2)c1 returned NPSR antagonist -14%, RORg inh inconclusive, B2AR arrestin 0% and Gal4-VP16 FLuc 16µM*.
For Cn1c(NC(=O)c2ccc(F)cc2)nc2ccccc21 the results were RORg inh 0.45µM*, B2AR arrestin 0% and Gal4-VP16 FLuc 1.3µM*.
For COc1ccc(NC(=O)c2cc(S(=O)(=O)Nc3ccc(OC)cc3)cs2)cc1 the results were NPSR antagonist -12%, RORg inh 1%, B2AR arrestin 0% and Gal4-VP16 FLuc 11µM*.
For C/C(=N\NC(=S)Nc1ccc(C)cc1)c1cccc(N)c1 the results were NPSR antagonist -34%, RORg inh 2.8µM*, B2AR arrestin 0% and Gal4-VP16 FLuc 13µM*.
Screening COc1ccc(/C=C/C(=O)NC(=S)NNC(=O)Cc2cccs2)cc1 returned NPSR antagonist inconclusive, RORg inh 11µM*, B2AR arrestin 0% and Gal4-VP16 FLuc inconclusive.
Screening Cc1ccc2nc(-c3ccc4c(c3)OCCO4)cn2c1 returned NPSR antagonist 20%, RORg inh 0.4µM*, B2AR arrestin 0% and Gal4-VP16 FLuc 1.1µM*.
CC(NC(=O)C1CCN(S(=O)(=O)c2cccs2)CC1)c1cccc(Cl)c1 (stereo unspecified) was read as B2AR arrestin 0%.
`CCc1ccc(/C=N/NC(=O)c2cc(C)on2)s1` gave NPSR antagonist 1%, RORg inh 5.6µM*, B2AR arrestin 0% and Gal4-VP16 FLuc 5.6µM*.
For C=CCNC(=S)Nc1sc2c(c1C(=O)OCC)CCN(C(=O)OCC)C2 the results were NPSR antagonist -14%[46.1 µM], RORg inh 2.5µM* and Gal4-VP16 FLuc 6.3µM*.
For CCn1c(-c2nn(-c3ccccc3)ccc2=O)n[nH]c1=S the results were NPSR antagonist 2%, RORg inh -22%, B2AR arrestin 0% and Gal4-VP16 FLuc -14%[10 µM].
CCCCCc1cc(=O)oc2c(C(CCN3CCCC(C)C3)c3ccc(N(C)C)cc3)c(OC)cc(OC)c12 (stereo unspecified) was read as NPSR antagonist inconclusive, RORg inh -11%, B2AR arrestin 0% and Gal4-VP16 FLuc -4%.
For Cc1cc(C(=O)Nc2ccc3ccccc3c2)c(C)o1 the results were RORg inh 8.9µM*, B2AR arrestin 0% and Gal4-VP16 FLuc inconclusive.
Screening CCCCCCc1ccc(C(=O)CCN(C)C)cc1 returned Gal4-VP16 FLuc -4%.
N#Cc1ccccc1-c1ccc2ncnc(NCCN3CCOCC3)c2c1 was read as RORg inh 38% and Gal4-VP16 FLuc 16%.
O=C(Nc1nc2c(s1)CCCC2)c1cc(-c2ccc3c(c2)OCO3)nc2ccccc12 was read as NPSR antagonist 4%, RORg inh -41%, B2AR arrestin -1% and Gal4-VP16 FLuc inconclusive.
`COc1ccccc1/C=N/NC(=O)C(=O)Nc1ccccc1OC(F)(F)C(F)F` gave NPSR antagonist -17%, RORg inh -5%, B2AR arrestin -1% and Gal4-VP16 FLuc 1%.
`O=C(NC1CCN(C(=S)NCCc2ccccc2)CC1)C1CC1` gave NPSR antagonist 7%, RORg inh 10µM*, B2AR arrestin 0% and Gal4-VP16 FLuc inconclusive.
